FH mod: Identification of activators of human fumarate hydratase by quantitative high-throughput screening; 0.22% of 54,000 active; Fumarate hydratase, mitochondrial (Homo sapiens), P07954; Potency, µM (highest dose often 79.9 µM), inactives show top-dose activity change, negative = inhibition, actives largely listed as inhibitors; FH coupled MDH/diaphorase resazurin fluorescence, 15 min; note: potency is the fitted concentration of half-maximal effect; % is set by controls: 0 for no effect and ±100 for the full control effect; the screen sought activators but most active calls are inhibition curves; nearly all actives have a fitted effect of over 45% in size
Target sequence (P07954 whole entry, looked up): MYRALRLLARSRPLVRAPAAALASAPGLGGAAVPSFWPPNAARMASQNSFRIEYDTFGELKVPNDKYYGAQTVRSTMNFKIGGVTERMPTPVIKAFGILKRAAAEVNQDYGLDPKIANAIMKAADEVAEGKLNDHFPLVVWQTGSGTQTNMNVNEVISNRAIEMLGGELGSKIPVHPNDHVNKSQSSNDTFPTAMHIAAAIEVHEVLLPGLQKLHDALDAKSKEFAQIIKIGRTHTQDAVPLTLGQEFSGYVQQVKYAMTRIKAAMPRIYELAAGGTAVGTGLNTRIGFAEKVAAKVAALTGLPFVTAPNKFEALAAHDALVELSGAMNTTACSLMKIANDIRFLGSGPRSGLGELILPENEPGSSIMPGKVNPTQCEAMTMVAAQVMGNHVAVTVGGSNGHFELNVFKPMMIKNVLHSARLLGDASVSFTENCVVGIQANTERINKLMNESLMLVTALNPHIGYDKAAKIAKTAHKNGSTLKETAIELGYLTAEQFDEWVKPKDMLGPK
GALC G270D act: A Novel Cell-Based Assay to Identify Small Molecules for B -Galactocerebrosidase. P54803. 145M-Twi-hGALC-G270D cells (Twitcher mouse brain line with human GALC G270D), HMU-beta-Gal fluorescence, 48 h. Potency, µM (highest dose often 57.5 µM), hits mostly activators. 0.1% of 45,000 active; note: potency is the fitted concentration of half-maximal effect; 0% is about no effect; nearly all actives have a fitted effect of over 65% in size
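Fluorescence readout: HMU-β-gal cleavage by mutant GALC (0.1 mM final, citrate/phosphate pH 5.2 with 1 mg/mL taurocholate), stopped with carbonate/bicarbonate plus Triton X-100. Cells: murine Twitcher 145M-Twi expressing human G270D GALC; qHTS for activators.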
B2AR arrestin ag: qHTS assay of beta-arrestin-biased ligands of beta2-adrenergic receptor: NCGC Sytravon Library Screen; Beta-2 adrenergic receptor (Homo sapiens), P07550; HTLA Tango cells, beta-arrestin recruitment, luciferase luminescence, 18 h; Potency, µM (titrated, usually from 46.1 µM), usual class: activators; 44,000 tested, under 10 active;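 note: potency is the fitted concentration of half-maximal effect; 0% = DMSO and full agonism = EC100 isoproterenol or metaproterenol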
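Receptor–beta-arrestin recruitment read by tTA-responsive luciferase: compound titrations (up to 46 µM) incubated 18 h with Tango cells, then luminescent substrate 15 min at room temperature. Concentration-response fits classified by r2, efficacy and activity.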
GALK inh: qHTS Assay for Inhibitors of Human Galactokinase (GALK): NCGC Sytravon Library Screen; P51570; recombinant GALK, Kinase-Glo ATP luminescence, 1 h; Potency, µM (highest dose often 57.5 µM), inactives show at the top dose activity, negative = inhibition, actives largely listed as inhibitors; 44,000 tested, under 10 active;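 note: plate controls were full GALK reaction for no effect and reaction lacking GALK for full effect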
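5 nM GALK; 35 uM ATP; 100 uM D-galactose; 20 mM HEPES pH 8.0, 5 mM MgCl2, 60 mM NaCl, 1 mM DTT, 0.01% BSA; 1 h RT; Kinase-Glo Plus luminescence.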
DRV1 agonist: qHTS for Agonists of Human Resolvin D1 Receptor DRV1. Probable G-protein coupled receptor 32 (Homo sapiens), O75388. CHO-K1 GPR32 beta-arrestin PathHunter luminescence, 90 min; zero percent set by DMSO-only wells. activation, % at 76.9 µM. 2.5% of 48,000 active;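 active = activation of at least 60% and not above a set upper limit, about 1 call in 100 departs from these limits; inconclusive = activation of 40% to 60%, or above that upper limit; inactive = activation under 40%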; note: 0% is about no effect
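Using DMSO wells as EC0, agonist-induced signal was taken as chemiluminescence from beta-Gal reconstituted upon beta-arrestin recruitment to GPR32 in CHO-K1 cells after 90 min compound treatment.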
TSG101-PTAP inh: qHTS Validation Assay for Inhibitors of HIV-1 Budding by Blocking the Interaction of PTAP/TSG101: Sytravon Library Screen; Tumor susceptibility gene 101 protein (Homo sapiens), Q99816; Fluorescence polarization, FITC-PTAP peptide/Tsg101, 20 min; Potency, µM (series often up to 115 µM), most hits filed as inhibitors; 44,000 tested, under 10 active; AID 1347069, 2019; note: potency is the fitted concentration of half-maximal effect; 0% is about no effect
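FITC-labeled PTAP peptide (50 nM final) binding to Tsg101 binding domain (10 uM final) read by fluorescence polarization after 20 min at r.t. in HEPES pH 7.5 buffer. Actives by CRC class, <25 µM.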
Numbers without * were called inactive; i = inactive; ? = inconclusive; nt = no result shown; [ ] = another dose, or the depositor's remark. Compounds with a hit are over-represented: about 2.6% of the library has one in this group of screens. Unless noted, calls come from the whole dose curve; as a rule, active = well fitted curve in the direction sought with a large enough effect; inconclusive = small, poorly fitted or top-dose-only effect, or another doubt; inactive = no such curve, though single readings can be large; an effect the other way counts as inactive or inconclusive.

SMILES	FH mod	GALC G270D act	B2AR arrestin ag	GALK inh	DRV1 agonist	TSG101-PTAP inh
O=C(NCc1cccc(O)c1)Nc1nc(-c2ccncc2)cs1	5%	nt	nt	nt	nt	nt
CCOC(=O)N1CCC(n2c(=O)[nH]c3cc(Cl)ccc32)CC1	-5%[53.3 µM]	i	nt	nt	72*	nt
CCOc1ccccc1NC(=O)c1c(NC(=O)COc2ccccc2)sc2c1CCCC2	0%	i	i	3%	105*	i
COc1ccc(Nc2cc(C(=O)NCCCN(C)Cc3ccccc3)c3ccccc3n2)c(OC)c1	-15%	i	i	2%	65*	i
CCN1CCN(c2ncnc3c2cnn3-c2cc(Cl)ccc2C)CC1	-14%	i	i	1%	21	i
Cc1ccc(-c2c(C)n3c4c(=O)n(C)c(=O)n(C)c4nc3n2CCCO)cc1	-7%	i	i	4%	60*	i
Nc1nc(O)c(C2=C3C(=Nc4ccccc43)C(=O)NCC2)[nH]1	-1%	nt	nt	nt	nt	nt
CCOc1ccc(NS(=O)(=O)c2ccc(NC(=O)N3CCCC3)cc2)cc1	11%	i	i	0%	65*	i
Cc1noc2ncnc(NCCc3ccccc3)c12	4%	i	i	-2%	?	i
[N-]=[N+]=Nc1ccc(C(=O)CSC[C@H](NC(=O)CC[C@H](N)C(=O)O)C(=O)NCC(=O)O)cc1	32µM*	nt	nt	nt	1	nt
NC(=O)CSc1nc2ccc(NC(=O)COc3ccccc3Cl)cc2s1	-3%	i	i	-1%	90*	i
Cc1ccc(OCC(=O)Nc2ccc3c(c2)sc(=O)n3C)cc1	-6%	i	i	1%	73*	i
O=C(O)Cn1nnc(-c2ccc(OCc3cccc(C(F)(F)F)c3)cc2)n1	-11%	i	i	-1%	0	i
COc1ccc(/C=C/C(=O)Nc2nc(-c3cccs3)ns2)cc1	8%	i	i	7%	14	i
Cc1cc(C(=O)Nc2cc(Nc3ccc4c(/C=C/c5ccccn5)n[nH]c4c3)ccc2F)n(C)n1	-9%	nt	nt	nt	nt	nt
Cc1cccc(C)c1NC(=O)CN(C)S(=O)(=O)c1ccc2[nH]c3c(c2c1)CCCC3	-18%	i	i	1%	62*	i
CC(=O)N1CCN(CCOc2ccc(C3CCN(C4=Nn5c(nnc5C(F)(F)F)CC4)CC3)cc2)CC1	2%	nt	nt	nt	nt	nt
CC1CN(CC(=O)Nc2ccc3c(c2)Cc2cccc(-c4cc(=O)cc(N5CCOCC5)o4)c2S3)CC(C)O1 (centres undefined)	-15%	nt	nt	nt	nt	nt
CCCCCC(=O)Nc1ccc(NC(=O)c2cc3ccccc3o2)c(OC)c1	0%	i	i	-3%	121*	i
CCN(CC)c1ccc(NC(=O)C2CCN(c3nnc(-n4cccc4)s3)CC2)c(C)c1	-15%	i	i	-7%	60*	i
CCOC(=O)[C@H](CCc1ccccc1)N[C@@H](C)C(=O)N1C2CCCCC2C[C@H]1C(=O)O (some centres undefined)	21%	nt	nt	nt	nt	nt
COc1ccc(-c2cn3c(n2)sc2cc(C(=O)Nc4cc(OC)cc(OC)c4)ccc23)cc1	-5%	i	i	0%	-5	i
COc1ccc(-c2noc(CSc3nc4ccccc4[nH]3)n2)cc1	-17%	i	i	7%	96*	i
COc1cccc(NC(CNS(=O)(=O)c2ccc(Cl)cc2)c2ccccc2)c1 (centres undefined)	?	i	i	3%	77*	i
COc1cccc(CN2CCc3nc(Nc4ccc5c(c4)OCCO5)ncc3C2)c1OC	-20%	i	i	-1%	86*	i
SMILES	FH mod	GALC G270D act	B2AR arrestin ag	GALK inh	DRV1 agonist	TSG101-PTAP inh
COc1cccc(NC(=O)CSc2nc3ccc(NC(=O)c4cccs4)cc3s2)c1	-15%	i	i	-6%	95*	i
COc1ccc(OC)c(CCNC(=O)CS(=O)(=O)Cc2nc(-c3cccc(Cl)c3)oc2C)c1	-12%	i	i	7%	88*	i
Cc1ccc(Cl)cc1-n1ncc2c(N3CCN(Cc4ccccc4)CC3)ncnc21	?	i	i	0%	85*	i
Cc1cc(Nc2cc(N3CCN(C)CC3)nc(/C=C/c3ccccc3)n2)n[nH]1	-11%	nt	nt	nt	nt	nt
O=C(c1cc(-c2cccc(Cl)c2)on1)N1CCCCC1	nt	nt	i	1%	66*	i
COC(=O)c1ccccc1NC(=O)CSc1n[nH]c(C)n1	-7%	i	i	0%	6	i
COc1cccc(NC(CNS(=O)(=O)c2ccc(C)cc2)c2ccccc2)c1 (centres undefined)	?	i	i	6%	31	i
COc1cc(C2NC(=O)c3c(sc4c3CCN(C)C4)N2)cc(Br)c1OC(=O)c1ccc(C)cc1 (centres undefined)	?	22µM*	i	0%	37	i
COc1ccc(COC(=O)C2=C(C)NC(=O)CC2c2cccc(Cl)c2Cl)cc1 (centres undefined)	-12%	i	i	3%	9	i
CCc1ccccc1-n1c(N)c(C(=O)OC)c2nc3ccccc3nc21	-4%	25µM*	i	-1%	0	i
COc1cc(-c2nc3cccc(C)n3c2Nc2ccc3c(c2)OCCO3)ccc1O	-7%	i	i	0%	61*	i
Cc1cccc(CNC(=O)c2ccc(-c3nc(CS(=O)(=O)c4ccccc4)c(C)o3)cc2)c1	-21%	?	i	-1%	80*	i
O=C(O)CC1(O)C(=O)Nc2ccccc21 (centres undefined)	-19%	nt	nt	nt	nt	nt

Assay outcomes (PubChem)
